# Where “and” joins values, the source holds several entries; their conditions need not be identical. Identical values can stand only once. Inconclusive results are not listed. Where a call stands in place of a potency, no number is given. The source holds several records for some structures; these can differ, active in one and inactive in another. Calls of active or inactive are those of the source. Unless noted, calls follow the shape of the dose curve; as a rule, active = well fitted curve in the direction sought with a large enough effect; inconclusive = small, poorly fitted or top-dose-only effect, or another doubt; inactive = no such curve, though single readings can be large; an effect the other way counts as inactive or inconclusive.
# How the values were obtained:
# [1] = biological target: Calcium and integrin-binding protein 1 (Homo sapiens) (UniProt Q99828); experiment: Primary qHTS for Identification of Calcium Integrin Binding Protein 1 (CIB1) Competitor (AID 1508620);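 also: GST tagged CIB1 binding a fluorescein labelled alphaIIb integrin peptide tracer; top concentration of the series differs between compounds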
# Method in brief: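 Fluorescence polarization competition: CIB1-GST (1 uM final) preincubated with compound 15 min at room temperature, then FITC-labeled alphaIIb peptide (100 nM final) added for another 15 min. Polarization read at Ex 480/Em 540.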
# [2] = biological target: Rap guanine nucleotide exchange factor 3 (Homo sapiens) (UniProt O95398); experiment: Confirmatory qHTS for antagonist of cAMP-regulated guanine nucleotide exchange factor 3 (EPAC1) (AID 1645880); conditions: EPAC1 Rap1B-BODIPY-GDP exchange, fluorescence; also: potency is read from the fitted curve at half-maximal effect; nearly all actives have a fitted effect of over 55% in size
# Method in brief: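 Nucleotide exchange uses 100 nM EPAC1, 250 nM RAP1B-BODIPY-GDP and 50 uM GDP, with compounds in a concentration-titration series. After 5 min at room temperature, fluorescence (480 nm ex/540 nm em) is read every 5 min for 30 min. Data are normalized to control ATA and DMSO.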
# [3] = biological target: Rap guanine nucleotide exchange factor 3 (Homo sapiens) (UniProt O95398); experiment: Confirmatory qHTS for agonist of cAMP-regulated guanine nucleotide exchange factor 3 (EPAC1) (AID 1645881);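 also: EPAC1 catalysed release of BODIPY-GDP from Rap1B seen as fluorescence loss; nearly all actives have a fitted effect of over 75% in size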
# [4] = biological target: Rap guanine nucleotide exchange factor 4 (Homo sapiens) (UniProt Q8WZA2); experiment: Confirmatory qHTS for agonist of cAMP-regulated guanine nucleotide exchange factor 4 (EPAC2) (AID 1645884);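 also: nucleotide exchange releases bodipy-GDP from Rap1 and this lowers its fluorescence; nearly all actives have a fitted effect of over 65% in size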
# [5] = biological target: Rap guanine nucleotide exchange factor 4 (Homo sapiens) (UniProt Q8WZA2); experiment: Confirmatory qHTS for antagonist of cAMP-regulated guanine nucleotide exchange factor 4 (EPAC2) (AID 1645885); conditions: outcome: dose series up to 114 µM; also: nearly all actives have a fitted effect of over 25% in size
# [6] = biological target: Rap guanine nucleotide exchange factor 3 (Homo sapiens) (UniProt O95398); experiment: Counterscreen qHTS for antagonist of cAMP-regulated guanine nucleotide exchange factor 3 (EPAC1) (AID 1645888);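 also: fluorescence loss as bound BODIPY-GDP is released from Rap1B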
# Method in brief: (§1)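 Measured: fluorescence of BODIPY-GDP bound to Rap1B, which falls as exchange proceeds. Conditions include 50 uM competing GDP, 5 and 30 min reads, and a later cAMP challenge for antagonist detection.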
# [7] = biological target: Rap guanine nucleotide exchange factor 3 (Homo sapiens) (UniProt O95398); experiment: Counterscreen qHTS for agonist of cAMP-regulated guanine nucleotide exchange factor 3 (EPAC1) (AID 1645889); also: nearly all actives have a fitted effect of over 40% in size
# Method in brief: as §1
# [8] = Primary qHTS for inhibitors of nuclear receptor binding SET domain protein 2 (NSD2) in an RCH-ACV wild type WT cells (2C) (AID 1645877); also: nearly all actives have a fitted effect of over 70% in size; also: potency is read from the fitted curve at half-maximal effect
# [9] = Primary qHTS for inhibitors of nuclear receptor binding SET domain protein 2 (NSD2) in an isogenic RCH-ACV NSD2 p.E1099K mutant (9B) (AID 1645876); also: nearly all actives have a fitted effect of over 70% in size; also: potency is read from the fitted curve at half-maximal effect
# [10] = NCATS anti-infectives library activity on the primary C. elegans qHTS viability assay (AID 1745855; calls by dose curve; also: potency is read from the fitted curve at half-maximal effect); conditions: C. elegans worm area imaging, day 7
# Method in brief: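 Viability read-out is GFP fluorescence of PE254-GFP-FLuc C. elegans, measured by laser cytometry (488 nm) at day 0, 3 and 7. Ten L1 worms per well were incubated 7 days at 21 °C with compounds and bacterial capsules in S medium.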
# [11] = biological target: Cytochrome P450 2D6 (Homo sapiens) (UniProt P10635); experiment: Cytochrome P450 family 2 subfamily D member 6 (CYP2D6) small molecule antagonists: luciferase biochemical (cell-free) qHTS assay (AID 1645840; active = well fitted curve in the direction sought with a large enough effect in the repeat runs; an effect the other way counts as inactive or inconclusive; also: nearly all actives have a fitted effect of over 55% in size; also: potency is read from the fitted curve at half-maximal effect)
# Method in brief: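 P450-Glo luminescent screen: recombinant CYP2D6 enzyme–proluciferin substrate mix preincubated with compound 10 min at room temperature, then NADPH regeneration added for 1 h at room temperature. Detection reagent added for 20 min; luciferin light read as relative luminescence units.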
# [12] = biological target: Cytochrome P450 2C9 (Homo sapiens) (UniProt P11712); experiment: Cytochrome P450 family 2 subfamily C member 9 (CYP2C9) small molecule antagonists: luciferase biochemical (cell-free) qHTS assay (AID 1645842; active = well fitted curve in the direction sought with a large enough effect in the repeat runs; an effect the other way counts as inactive or inconclusive; also: nearly all actives have a fitted effect of over 55% in size; also: potency is read from the fitted curve at half-maximal effect)
# Method in brief: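 Luminescence, after 20 min with luciferin detection reagent, reflected CYP2C9 turnover during a 1 h NADPH-driven reaction at 37C. Enzyme-substrate mix contained 0.4% bovine serum albumin and was preincubated with compound 10 min at room temperature.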
# [13] = biological target: Catechol O-methyltransferase (Homo sapiens) (UniProt P21964); experiment: Confirmatory Screen for Target Class Profiling of Small Molecule Inhibitors of Methyltransferases (AID 1745852); conditions: MTase-Glo luminescence, SAH detection, recombinant enzyme; measured here: COMT max response; stronger effect = lower value
# [14] = biological target: Guanidinoacetate N-methyltransferase (Homo sapiens) (UniProt Q14353); experiment: as above; conditions: MTase-Glo luminescence, SAH detection, recombinant enzyme; activity change, negative = inhibition: at 57.3 µM (top of the series) unless noted
# [15] = biological target: Nicotinamide N-methyltransferase (Homo sapiens) (UniProt P40261); experiment: as above; conditions: MTase-Glo luminescence, SAH detection, recombinant enzyme; measured here: NNMT max response; stronger effect = lower value
# [16] = biological target: Phenylethanolamine N-methyltransferase (Homo sapiens) (UniProt P11086); experiment: as above; conditions: MTase-Glo luminescence, SAH detection, recombinant enzyme; measured here: PNMT max response; stronger effect = lower value
# Chain of Phenylethanolamine N-methyltransferase (Homo sapiens) (P11086 whole entry, looked up): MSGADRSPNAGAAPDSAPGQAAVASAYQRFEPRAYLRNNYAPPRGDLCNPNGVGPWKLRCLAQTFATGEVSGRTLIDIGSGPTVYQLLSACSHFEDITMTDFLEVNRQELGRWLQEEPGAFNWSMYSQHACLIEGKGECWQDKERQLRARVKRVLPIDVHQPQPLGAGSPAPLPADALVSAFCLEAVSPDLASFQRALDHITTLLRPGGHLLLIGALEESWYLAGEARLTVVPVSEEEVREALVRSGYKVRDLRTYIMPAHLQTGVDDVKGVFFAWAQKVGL
# Chain of Cytochrome P450 2C9 (Homo sapiens) (P11712 whole entry, looked up): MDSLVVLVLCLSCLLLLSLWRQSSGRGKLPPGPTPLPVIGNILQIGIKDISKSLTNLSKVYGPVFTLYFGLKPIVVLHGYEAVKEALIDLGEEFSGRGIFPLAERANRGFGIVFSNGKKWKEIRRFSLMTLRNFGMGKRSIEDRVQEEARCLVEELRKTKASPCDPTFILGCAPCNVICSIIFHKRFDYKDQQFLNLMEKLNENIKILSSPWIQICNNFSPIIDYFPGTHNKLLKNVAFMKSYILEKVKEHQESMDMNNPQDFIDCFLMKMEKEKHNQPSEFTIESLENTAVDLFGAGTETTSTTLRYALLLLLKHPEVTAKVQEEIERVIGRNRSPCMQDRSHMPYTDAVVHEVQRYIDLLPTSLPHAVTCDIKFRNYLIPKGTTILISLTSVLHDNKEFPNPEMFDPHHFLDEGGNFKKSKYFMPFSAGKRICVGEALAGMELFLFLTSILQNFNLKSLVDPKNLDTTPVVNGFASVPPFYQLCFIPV
# Chain of Rap guanine nucleotide exchange factor 3 (Homo sapiens) (O95398 whole entry, looked up): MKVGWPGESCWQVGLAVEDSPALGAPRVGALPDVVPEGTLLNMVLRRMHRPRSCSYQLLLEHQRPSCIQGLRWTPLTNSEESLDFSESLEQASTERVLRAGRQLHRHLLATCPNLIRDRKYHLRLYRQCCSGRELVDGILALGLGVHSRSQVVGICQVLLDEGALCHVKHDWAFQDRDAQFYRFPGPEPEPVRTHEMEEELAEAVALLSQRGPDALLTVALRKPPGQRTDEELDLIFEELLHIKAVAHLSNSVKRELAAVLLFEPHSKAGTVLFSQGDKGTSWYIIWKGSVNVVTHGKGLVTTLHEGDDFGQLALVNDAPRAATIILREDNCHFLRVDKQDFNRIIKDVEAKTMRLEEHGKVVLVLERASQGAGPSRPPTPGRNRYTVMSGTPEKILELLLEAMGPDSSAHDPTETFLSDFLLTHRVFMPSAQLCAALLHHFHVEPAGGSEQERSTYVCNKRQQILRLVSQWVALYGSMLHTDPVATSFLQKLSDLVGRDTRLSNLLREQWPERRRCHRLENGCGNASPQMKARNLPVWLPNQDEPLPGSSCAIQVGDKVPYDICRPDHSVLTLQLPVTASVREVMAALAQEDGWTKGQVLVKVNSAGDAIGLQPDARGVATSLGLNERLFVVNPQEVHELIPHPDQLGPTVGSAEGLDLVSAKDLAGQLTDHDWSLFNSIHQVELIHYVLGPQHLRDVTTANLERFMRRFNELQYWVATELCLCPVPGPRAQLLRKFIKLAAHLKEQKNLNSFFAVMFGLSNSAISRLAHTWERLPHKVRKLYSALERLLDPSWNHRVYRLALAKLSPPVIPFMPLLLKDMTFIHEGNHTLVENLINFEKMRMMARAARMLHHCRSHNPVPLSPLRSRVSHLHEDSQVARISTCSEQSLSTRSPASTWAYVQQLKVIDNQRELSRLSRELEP
# Chain of Cytochrome P450 2D6 (Homo sapiens) (P10635 whole entry, looked up): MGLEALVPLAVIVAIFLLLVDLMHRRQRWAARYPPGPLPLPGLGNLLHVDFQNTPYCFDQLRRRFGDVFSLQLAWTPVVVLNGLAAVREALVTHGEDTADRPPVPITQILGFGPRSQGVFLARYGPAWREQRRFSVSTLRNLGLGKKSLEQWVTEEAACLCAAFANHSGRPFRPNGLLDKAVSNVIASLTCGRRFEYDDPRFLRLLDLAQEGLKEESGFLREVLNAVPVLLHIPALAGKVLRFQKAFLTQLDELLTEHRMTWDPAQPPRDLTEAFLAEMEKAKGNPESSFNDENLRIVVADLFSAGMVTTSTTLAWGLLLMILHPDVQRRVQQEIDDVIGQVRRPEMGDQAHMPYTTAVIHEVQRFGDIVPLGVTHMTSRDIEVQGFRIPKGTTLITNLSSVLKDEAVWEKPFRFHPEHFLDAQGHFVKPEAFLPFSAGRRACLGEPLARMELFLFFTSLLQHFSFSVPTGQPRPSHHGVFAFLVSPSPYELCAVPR
# Chain of Catechol O-methyltransferase (Homo sapiens) (P21964 whole entry, looked up): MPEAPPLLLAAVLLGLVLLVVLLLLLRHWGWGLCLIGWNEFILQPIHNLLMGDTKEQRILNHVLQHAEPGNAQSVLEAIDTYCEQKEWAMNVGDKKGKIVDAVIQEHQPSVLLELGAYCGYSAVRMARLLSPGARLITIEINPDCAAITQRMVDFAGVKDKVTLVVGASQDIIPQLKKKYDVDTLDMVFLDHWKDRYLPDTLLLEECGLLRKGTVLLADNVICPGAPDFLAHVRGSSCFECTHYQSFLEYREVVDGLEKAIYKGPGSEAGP
# Chain of Calcium and integrin-binding protein 1 (Homo sapiens) (Q99828 whole entry, looked up): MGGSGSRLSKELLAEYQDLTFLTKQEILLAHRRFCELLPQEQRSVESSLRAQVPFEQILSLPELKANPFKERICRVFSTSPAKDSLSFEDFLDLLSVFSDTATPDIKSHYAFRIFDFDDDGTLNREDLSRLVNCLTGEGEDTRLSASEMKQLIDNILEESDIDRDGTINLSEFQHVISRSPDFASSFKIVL
# Chain of Nicotinamide N-methyltransferase (Homo sapiens) (P40261 whole entry, looked up): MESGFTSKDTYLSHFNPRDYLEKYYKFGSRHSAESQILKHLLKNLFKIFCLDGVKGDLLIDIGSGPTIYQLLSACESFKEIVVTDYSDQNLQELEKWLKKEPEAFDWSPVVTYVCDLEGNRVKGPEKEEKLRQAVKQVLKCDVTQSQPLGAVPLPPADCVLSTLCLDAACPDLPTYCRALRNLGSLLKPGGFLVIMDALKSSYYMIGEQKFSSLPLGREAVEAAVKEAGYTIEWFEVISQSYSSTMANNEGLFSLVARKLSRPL
# Chain of Rap guanine nucleotide exchange factor 4 (Homo sapiens) (Q8WZA2 whole entry, looked up): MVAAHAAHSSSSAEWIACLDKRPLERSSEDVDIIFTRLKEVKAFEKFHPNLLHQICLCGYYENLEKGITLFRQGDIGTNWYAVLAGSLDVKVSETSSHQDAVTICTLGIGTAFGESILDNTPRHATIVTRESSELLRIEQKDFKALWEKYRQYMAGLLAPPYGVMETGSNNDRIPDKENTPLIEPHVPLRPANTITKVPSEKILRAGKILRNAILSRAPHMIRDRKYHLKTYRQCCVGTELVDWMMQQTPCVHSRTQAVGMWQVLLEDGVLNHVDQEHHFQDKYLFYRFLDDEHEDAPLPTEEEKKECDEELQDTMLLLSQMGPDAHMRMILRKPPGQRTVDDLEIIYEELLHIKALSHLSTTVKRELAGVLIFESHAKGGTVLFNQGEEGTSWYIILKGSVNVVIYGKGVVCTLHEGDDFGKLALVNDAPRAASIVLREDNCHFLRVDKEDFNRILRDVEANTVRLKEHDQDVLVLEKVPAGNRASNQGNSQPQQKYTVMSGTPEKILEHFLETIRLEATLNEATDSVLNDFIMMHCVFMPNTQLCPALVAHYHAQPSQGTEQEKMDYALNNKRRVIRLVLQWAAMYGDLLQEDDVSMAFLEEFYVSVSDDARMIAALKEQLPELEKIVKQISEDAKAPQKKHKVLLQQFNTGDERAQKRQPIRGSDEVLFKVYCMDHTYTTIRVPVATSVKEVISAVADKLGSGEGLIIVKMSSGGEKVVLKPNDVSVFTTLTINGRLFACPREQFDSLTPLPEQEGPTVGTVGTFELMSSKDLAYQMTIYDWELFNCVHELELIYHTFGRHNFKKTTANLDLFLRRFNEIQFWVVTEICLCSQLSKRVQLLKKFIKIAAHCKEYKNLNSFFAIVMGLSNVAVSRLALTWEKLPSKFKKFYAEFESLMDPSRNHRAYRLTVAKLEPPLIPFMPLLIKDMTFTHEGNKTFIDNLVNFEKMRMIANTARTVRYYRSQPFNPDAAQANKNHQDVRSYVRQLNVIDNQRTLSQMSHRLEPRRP
smiles,measurement,setting,value
Cc1ccc([C@@H]2CC=C(C(=O)O)[C@H](c3ccc(C(C)(C)C)cc3)N2S(=O)(=O)c2ccc(C)cc2)cc1,Potency,[1],inactive
same,Potency,[2],50.1 µM (active)
same,outcome,[3],inactive
same,activation,[4],5.81% [at 17.1 µM] (inactive)
same,outcome,[5],inactive
same,"activity change, negative = inhibition",[6],-12.2% [at 30.8 µM] (inactive)
same,activation,[7],14.8% [at 30.8 µM] (inactive)
C/C=C/C=C/C1=C2C(=O)C3(C)C4C(C(=O)CC(O)/C=C/C)=C(O1)C1(C)C2C2(C)OC1(O)C4(C)OC23O (centres undefined),Potency,[1],inactive
same,Potency,[8],7.96 µM (active)
COC(=O)/C=C/c1ccc(O[C@@H]2O[C@H](CO)[C@@H](O)[C@H](O)[C@H]2O)cc1,Potency,[1],inactive
same,Potency,[8],8.01 µM (active)
Cc1noc2c1-c1ccccc1C(c1ccc(Cl)cc1)=N[C@H]2CC(N)=O,Potency,[1],inactive
same,Potency,[9],inactive and 590 nM (active)
same,Potency,[8],inactive and 525 nM (active)
same,Potency,[10],5.15 µM (active)
CC1(C(=O)O)CCCC2(C)C3CCC4CC3(CCC12)CC4(O)CO (centres undefined),Potency,[9],inactive
COc1cnc(-n2cnc(C)n2)c2[nH]cc(C(=O)C(=O)N3CCN(C(=O)c4ccccc4)CC3)c12,Potency,[11],inactive
same,Potency,[9],inactive
same,Potency,[8],inactive
CC1=C[C@H]2[C@@H](CC1=O)[C@H](C)C[C@H](O)[C@H]2C(C)C,Potency,[1],inactive
same,Potency,[8],inactive
C=C(C(=O)OC)[C@]12O[C@@](C)(CC[C@@]3(O)/C(=C\C)C(=O)O[C@]3(C)C[C@@H]1OC(=O)C(CO)CN1CCCC1C(=O)O)CC2=O (some centres undefined),Potency,[1],inactive
same,Potency,[8],6.82 µM (active)
CCC(C)C(N)C(=O)NCCN1CCOCC1 (centres undefined),Potency,[11],inactive
same,Potency,[12],inactive
same,Potency,[9],inactive
same,Potency,[8],inactive
OC[C@H]1O[C@@H](OCCc2ccccc2)[C@H](O[C@@H]2OC[C@@H](O)[C@H](O)[C@H]2O)[C@@H](O)[C@@H]1O,Potency,[1],inactive
same,Potency,[9],inactive
same,Potency,[8],inactive
same,activity,[13],-76.4%
same,"activity change, negative = inhibition",[14],0% [at 29.8 µM]
same,activity,[15],3.88%
same,activity,[16],-1.31%
C=C1CCC2C(C)(C)CC(O)CC2(C)C1CCC(C)CCOC(=O)CCC(=O)O (centres undefined),Potency,[9],inactive
CCCc1[nH]nc2c1C(c1cc(Cl)cc(Cl)c1O)C(C#N)=C(N)O2 (centres undefined),Potency,[11],2.13 µM (active)
same,Potency,[12],12 µM (active)
C/C=C(\C)C(=O)O[C@H]1C=CC(=O)O[C@H]1/C=C/[C@H](O)[C@@H](C)O,Potency,[1],inactive
same,Potency,[8],23 µM (active)
COc1ccc(S(=O)(=O)Nc2nc(-c3cccc([N+](=O)[O-])c3)cs2)cc1OC,Potency,[12],4.25 µM (active)
same,Potency,[9],inactive
same,Potency,[8],inactive
CC(=O)OC/C(=C/C(=O)O)CC[C@@H]1C(CO)=CC[C@@H]2C(C)(C)CCC[C@@]12C,Potency,[1],inactive
same,activity,[13],-82.3%
same,"activity change, negative = inhibition",[14],-4.99%
same,activity,[15],-8.71%
same,activity,[16],-5.03%
CC1=C(CO)CC(C(C)C2CCC3C4CC=C5CC(OC6OC(COC7OC(CO)C(O)C(O)C7O)C(O)C(O)C6O)CC(O)C5(C)C4CCC23C)OC1=O (centres undefined),Potency,[9],inactive
same,Potency,[8],inactive
COc1cc(/C=C/c2ccccc2)c(C(=O)O)c(O)c1CC=C(C)C,Potency,[9],inactive
same,Potency,[8],inactive
O=C(O)CCc1ccc(NCc2cccc3c2CCCN3CCOc2ccccc2)cc1F,Potency,[9],inactive
same,Potency,[8],inactive
same,activity,[13],-3.27%
same,"activity change, negative = inhibition",[14],-0.799%
same,activity,[15],-32.3%
same,activity,[16],-5.97%
N=C(N)c1ccc2nc(-c3cc(CC(=O)NC(CC(=O)O)C(=O)O)cc(-c4cc(S(N)(=O)=O)ccc4O)c3O)[nH]c2c1 (centres undefined),Potency,[9],inactive
same,Potency,[8],inactive
CC1OC(O[C@@H]2[C@@H](O)[C@H](OC(=O)[C@]34CCC(C)(C)C[C@H]3C3=CCC5[C@@]6(C)CC[C@H](O[C@@H]7O[C@H](C(=O)O)[C@@H](O)[C@H](O[C@@H]8OC[C@@H](O)[C@H](O)[C@H]8O)[C@H]7O[C@@H]7O[C@H](CO)[C@H](O)[C@H](O)[C@H]7O)[C@@](C)(C=O)C6CC[C@@]5(C)[C@]3(C)C[C@H]4O)O[C@H](C)[C@@H]2OC2OC(C)C(OC3OCC(O)C(O)C3O)C(O)C2O)C(O)C(O)C1O (some centres undefined),"activity change, negative = viability loss",[9],-4.28% [at 9.23 µM] (inactive)
same,"activity change, negative = cell killing",[8],-13.7% [at 9.23 µM] (inactive)
COc1cc(C(CO)C(OC2OC(CO)C(O)C(O)C2O)c2ccc(O)c(OC)c2)ccc1O (centres undefined),Potency,[9],inactive
same,Potency,[8],inactive
CN(C)CC(c1ccc(O)cc1)C1(O)CCCCC1 (centres undefined),Potency,[9],inactive
same,Potency,[8],inactive
COC(=O)[C@]1(C)CCC[C@@]2(C)C(=O)CC[C@H]3C(=O)C=C(CC[C@@H]21)C3O (some centres undefined),Potency,[9],inactive
same,Potency,[8],inactive
COc1cc(C2Oc3c(OC)cc(/C=C/C(=O)OC4CC(O)(C(=O)O)CC(O)C4O)cc3C2CO)ccc1O (centres undefined),Potency,[9],inactive
same,Potency,[8],inactive
same,activity,[13],-71.9%
same,"activity change, negative = inhibition",[14],-2.32% [at 29.8 µM]
same,activity,[15],-1.14%
same,activity,[16],-2.58%
C=C(C(=O)O)[C@H]1C[C@]2(C)C(=O)CC[C@]23O[C@H]1C[C@@H]3C,Potency,[9],inactive
same,Potency,[8],inactive
same,activity,[13],-84.1%
same,"activity change, negative = inhibition",[14],-1.21%
same,activity,[15],-2.06%
same,activity,[16],-0.38%

# From PubChem BioAssay (NCATS)
